# According to paper PMC7862700, “An all-to-all approach to the identification of sequence-specific readers for epigenetic DNA modifications on cytosine”:
# What was measured:
# Experiment in all cases: DAPPL (digital affinity profiling via proximity ligation, sequencing); 10 mM Tris-HCl pH 7.5, 50 mM NaCl, 1 mM DTT, 4% glycerol, room temperature, 30 min; GST-TFs on glutathione beads, 16-mer random dsDNA library, 0.1% formaldehyde crosslink after washing; high values mean tight binding
# Details in all cases: protein: recombinant; tags: N-terminal GST; dsDNA, one strand shown
# [1] = target: ETV1 (Homo sapiens, UniProt P50549 1-477)
# Chain of ETV1 (P50549 whole entry, the tested form may be a part): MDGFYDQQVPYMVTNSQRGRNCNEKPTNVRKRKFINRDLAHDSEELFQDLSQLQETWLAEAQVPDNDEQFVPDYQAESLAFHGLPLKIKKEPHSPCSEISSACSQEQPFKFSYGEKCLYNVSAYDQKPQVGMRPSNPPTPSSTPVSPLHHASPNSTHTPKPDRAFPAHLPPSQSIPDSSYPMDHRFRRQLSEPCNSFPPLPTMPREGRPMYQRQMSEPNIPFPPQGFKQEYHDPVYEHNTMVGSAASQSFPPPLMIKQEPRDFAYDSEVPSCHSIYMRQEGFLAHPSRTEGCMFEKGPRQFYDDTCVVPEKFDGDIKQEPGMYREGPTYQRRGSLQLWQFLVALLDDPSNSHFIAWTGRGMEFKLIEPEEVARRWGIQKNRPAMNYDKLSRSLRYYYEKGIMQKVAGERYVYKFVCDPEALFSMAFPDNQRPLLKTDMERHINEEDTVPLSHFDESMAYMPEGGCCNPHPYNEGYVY
# Summary of the method: (§1)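 Sequencing on an Illumina NextSeq500 followed washing, crosslinking with 0.1% formaldehyde, proximity ligation (BsaI/T4 ligase, 1 h, 37 °C) and PCR amplification of pools that had been incubated for 30 min at room temperature with 200 nmole of a random double-stranded 16-mer DNA library in Tris/NaCl/DTT/glycerol buffer. Each pool held DNA-barcoded human transcription factors, expressed in yeast as GST fusions and captured on glutathione beads, plus a tag-only sample. Binding signal is a hexamer's read frequency for a factor divided by its frequency in the tag-only sample.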
# [2] = target: T1, ERF (Homo sapiens, UniProt P50548 1-548)
# T1 sequence: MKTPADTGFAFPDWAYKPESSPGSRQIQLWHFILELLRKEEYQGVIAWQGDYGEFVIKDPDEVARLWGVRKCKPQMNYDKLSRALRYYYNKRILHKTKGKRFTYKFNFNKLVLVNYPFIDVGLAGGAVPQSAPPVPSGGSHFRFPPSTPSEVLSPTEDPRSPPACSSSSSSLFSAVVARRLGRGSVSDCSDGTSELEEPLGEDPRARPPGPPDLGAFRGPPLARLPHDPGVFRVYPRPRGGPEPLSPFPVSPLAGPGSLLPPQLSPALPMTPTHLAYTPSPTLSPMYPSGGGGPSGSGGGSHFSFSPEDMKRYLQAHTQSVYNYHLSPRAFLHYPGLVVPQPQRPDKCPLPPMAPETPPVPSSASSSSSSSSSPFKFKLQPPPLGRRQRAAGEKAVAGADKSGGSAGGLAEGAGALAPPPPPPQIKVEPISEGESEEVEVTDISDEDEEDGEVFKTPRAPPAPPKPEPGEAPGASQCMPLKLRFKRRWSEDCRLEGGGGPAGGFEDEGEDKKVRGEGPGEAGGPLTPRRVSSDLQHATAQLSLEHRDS
# Summary of the method: as §1
# [3] = target: T2, ETV3L (Homo sapiens, UniProt Q6ZN32 1-361)
# T2 sequence: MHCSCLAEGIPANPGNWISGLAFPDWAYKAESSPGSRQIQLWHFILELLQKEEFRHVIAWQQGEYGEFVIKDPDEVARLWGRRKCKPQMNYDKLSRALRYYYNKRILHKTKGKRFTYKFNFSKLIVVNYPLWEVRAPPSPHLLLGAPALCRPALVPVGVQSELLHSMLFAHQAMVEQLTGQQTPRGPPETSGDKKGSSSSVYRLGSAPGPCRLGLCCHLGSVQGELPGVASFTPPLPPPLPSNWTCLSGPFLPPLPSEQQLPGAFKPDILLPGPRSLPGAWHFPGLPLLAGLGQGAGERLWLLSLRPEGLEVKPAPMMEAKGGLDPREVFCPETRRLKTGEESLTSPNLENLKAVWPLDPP
# Summary of the method: as §1
# [4] = target: T3, ETS2 (Homo sapiens, UniProt P15036 1-469)
# T3 sequence: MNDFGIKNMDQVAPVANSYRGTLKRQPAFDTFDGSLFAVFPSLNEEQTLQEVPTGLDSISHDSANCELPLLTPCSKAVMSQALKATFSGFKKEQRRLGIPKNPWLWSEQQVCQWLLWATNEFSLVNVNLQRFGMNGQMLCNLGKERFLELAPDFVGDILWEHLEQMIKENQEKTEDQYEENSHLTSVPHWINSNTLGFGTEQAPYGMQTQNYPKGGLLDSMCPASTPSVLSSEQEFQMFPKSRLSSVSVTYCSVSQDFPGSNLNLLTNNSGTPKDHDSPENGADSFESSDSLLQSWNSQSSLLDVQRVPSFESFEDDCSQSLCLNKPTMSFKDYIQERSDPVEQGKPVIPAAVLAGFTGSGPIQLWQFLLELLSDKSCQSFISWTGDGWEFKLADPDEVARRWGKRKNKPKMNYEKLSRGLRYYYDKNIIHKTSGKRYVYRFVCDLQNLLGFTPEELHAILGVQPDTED
# Summary of the method: as §1
# [5] = target: T4, SPDEF (Homo sapiens, UniProt O95238 1-335)
# T4 sequence: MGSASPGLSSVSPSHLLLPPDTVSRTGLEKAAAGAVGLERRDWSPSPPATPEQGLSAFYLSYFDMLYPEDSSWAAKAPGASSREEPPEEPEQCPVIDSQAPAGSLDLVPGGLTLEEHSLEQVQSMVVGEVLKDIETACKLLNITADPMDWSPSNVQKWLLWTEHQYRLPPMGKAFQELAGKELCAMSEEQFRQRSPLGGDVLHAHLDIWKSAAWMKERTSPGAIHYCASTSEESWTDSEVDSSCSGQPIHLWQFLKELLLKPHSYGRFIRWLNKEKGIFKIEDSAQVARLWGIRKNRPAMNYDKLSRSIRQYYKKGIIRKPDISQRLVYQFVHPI
# Summary of the method: as §1
# [6] = target: T5, ETV7 (Homo sapiens, UniProt Q9Y603 1-341)
# T5 sequence: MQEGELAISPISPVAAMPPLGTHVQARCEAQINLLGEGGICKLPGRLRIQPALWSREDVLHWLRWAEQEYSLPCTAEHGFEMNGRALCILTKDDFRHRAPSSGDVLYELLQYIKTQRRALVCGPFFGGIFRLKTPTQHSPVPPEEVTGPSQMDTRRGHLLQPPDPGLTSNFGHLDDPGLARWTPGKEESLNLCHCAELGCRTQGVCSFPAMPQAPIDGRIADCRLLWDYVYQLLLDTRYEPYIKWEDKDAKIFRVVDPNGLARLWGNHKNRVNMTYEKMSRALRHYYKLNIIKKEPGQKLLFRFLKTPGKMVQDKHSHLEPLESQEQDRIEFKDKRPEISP
# Summary of the method: as §1
# [7] = target: T6, ELF5 (Homo sapiens, UniProt Q9UKW6-2 1-255)
# T6 sequence: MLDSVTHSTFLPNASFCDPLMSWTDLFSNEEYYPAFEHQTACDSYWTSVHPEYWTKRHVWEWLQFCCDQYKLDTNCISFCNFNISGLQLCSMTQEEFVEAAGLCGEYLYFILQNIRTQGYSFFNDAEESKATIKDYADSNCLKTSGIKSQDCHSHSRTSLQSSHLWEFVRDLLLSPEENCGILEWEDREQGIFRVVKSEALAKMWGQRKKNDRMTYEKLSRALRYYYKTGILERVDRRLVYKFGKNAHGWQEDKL
# Summary of the method: as §1
# [8] = target: T7, ETV3 (Homo sapiens, UniProt P41162-2 1-143)
# T7 sequence: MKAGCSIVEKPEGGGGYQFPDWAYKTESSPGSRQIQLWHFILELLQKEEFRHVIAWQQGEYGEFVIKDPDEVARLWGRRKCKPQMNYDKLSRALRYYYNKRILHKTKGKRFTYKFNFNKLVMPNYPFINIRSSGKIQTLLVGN
# Summary of the method: as §1
# [9] = target: ETV6 (Homo sapiens, UniProt P41212 1-452)
# Chain of ETV6 (P41212 whole entry): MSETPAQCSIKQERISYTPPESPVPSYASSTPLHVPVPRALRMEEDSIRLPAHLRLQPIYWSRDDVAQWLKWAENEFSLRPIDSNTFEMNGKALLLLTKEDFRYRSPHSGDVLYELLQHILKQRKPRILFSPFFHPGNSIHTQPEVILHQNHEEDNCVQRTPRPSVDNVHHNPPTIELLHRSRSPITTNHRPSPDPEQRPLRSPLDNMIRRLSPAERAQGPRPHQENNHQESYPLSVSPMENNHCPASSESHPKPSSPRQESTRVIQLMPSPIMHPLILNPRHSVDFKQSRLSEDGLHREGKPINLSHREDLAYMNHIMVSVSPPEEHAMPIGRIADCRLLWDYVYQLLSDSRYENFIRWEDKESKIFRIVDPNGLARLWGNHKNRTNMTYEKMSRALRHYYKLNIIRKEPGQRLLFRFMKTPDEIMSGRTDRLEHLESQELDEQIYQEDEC
# Summary of the method: as §1
sequence,measurement,setting,value
TGTCTA,binding signal,[1],"1.24 fold enrichment (6-mer frequency, TF over GST control)"
same,binding signal,[2],"1.21 fold enrichment (6-mer frequency, TF over GST control)"
same,binding signal,[3],"1.08 fold enrichment (6-mer frequency, TF over GST control)"
same,binding signal,[4],"1.18 fold enrichment (6-mer frequency, TF over GST control)"
same,binding signal,[5],"1.2 fold enrichment (6-mer frequency, TF over GST control)"
same,binding signal,[6],"1.28 fold enrichment (6-mer frequency, TF over GST control)"
same,binding signal,[7],"1.24 fold enrichment (6-mer frequency, TF over GST control)"
same,binding signal,[8],"1.23 fold enrichment (6-mer frequency, TF over GST control)"
same,binding signal,[9],"1.07 fold enrichment (6-mer frequency, TF over GST control)"
